The values below come from PubChem BioAssay (Tox21).

Inconclusive results are not listed. A number with no mark means an inactive call. The source made the active and inactive calls. Calls come from the whole dose curve; as a rule, active = well fitted activation curve with a large enough effect in the repeat runs; inconclusive = weak or mixed curves; inactive = no such curve, though single readings can be large or run the other way.
% is set by controls: 0 for no effect and ±100 for the full control effect; potency is the fitted concentration of half-maximal effect.

This assay is described as follows: qHTS assay to identify small molecule agonists of the estrogen related receptor signaling pathway with the pleiotropic PPARgamma coactivator (PGC) (AID 1224823). To be noted: ERR/PGC reporter cell line, luciferase agonist mode; series mostly up to 46.1 µM; activation: at the top concentration. The source says:
National Center for Advancing Translational Sciences [NCATS]
NIH Chemical Genomics Center [NCGC]
U.S. Environmental Protection Agency [EPA]
National Institutes of Environmental Health Sciences [NIEHS]
National Toxicology Program [NTP]
Estrogen related receptors (ERRs), the first orphan nuclear receptors discovered, play an important role in the control of cellular energy metabolism. ERRs are required for high-energy production in response to the environmental challenges. The pleiotropic PPARgamma coactivator (PGC) is a major partner of ERR and a key regulator in energy homeostasis. Together they have been implicated in the etiology of metabolic disorders such as Type 2 diabetes and metabolic syndrome. ERR-alpha was also identified as an adverse marker for breast cancer progression; ERR-alpha-positive tumors have a poor prognosis. To screen and to identify environmental compounds that perturb the PGC/ERR signaling pathways could provide valuable information for potential therapeutic or preventive measures in the treatment of metabolic disease. For identifying PGC/ERR agonists, PGC/ERR cell line (provided by NTP) has been used to screen LOPAC library.
The PGC/ERR cells were dispensed at 2,000 cells/5 ul/well in 1536-well white plates using a Multidrop dispenser. After the assay plates were incubated at a 37 C/5% CO2 incubator for 6 hours, 23 nL of compounds dissolved in DMSO, positive and negative controls or DMSO only was transferred to the assay plate by a pin tool. The plates were incubated at 37 C for 18 hours. 4 ul/well of One-Glo reagent was added into the assay plates using a Flying Reagent Dispenser. After 30 min incubation at room temperature, the luminescence intensity in the plates was measured using a ViewLux plate reader.
For orientation: In qHTS, concentration-response curves come from the screen itself.
As for `Cc1[nH]c2ccc(O)cc2c1CCN`, the “activation” value is -4.67%. Still for that read-out and setting: as for `C[C@H]1C2Cc3ccc(O)cc3[C@@]1(C)CCN2CC1CC1`, the figure is -0.535%; as for `CC(N)C(=O)OC(C)(C)Cc1ccc(Cl)cc1` (stereo not given), -5.04%; as for `NCCc1c[nH]c2ccccc12`, 3.19%. The same measure, in the same setting: then `N#C/C(=C/c1ccc(O)c(O)c1)C(N)=S`, with 15.6%.

On to `O=C(O)Cc1cnc[nH]1`, for which the “activation” value is -1.64%.

With `C[C@H](N)Cc1cccc(C(F)(F)F)c1`, the “activation” value was 12.6%. Take `CCCCCCCCCCCCCC(=O)O[C@@H]1[C@@H](C)[C@@]2(O)[C@@H](C=C(CO)C[C@@]3(O)C(=O)C(C)=C[C@@H]23)C2C(C)(C)[C@@]21OC(C)=O` (stereo not given in full): the Potency is 6.71 nM (active).

In the case of `N=C(N)c1ccc(CS(=O)(=O)F)cc1`, the “activation” value is 1.87%. Take `CCCN(CCC)[C@H]1CCc2c(F)ccc(O)c2C1`: the “activation” value was 2.29%. Consider `NNC(=O)c1ccc(O)cc1`, for which the “activation” value is -2.97%.

For `NCCc1ccc(S(=O)(=O)F)cc1`, the “activation” value was -3.47%. For the molecule `COC(=O)N1CCN(C(=O)Cc2ccc(Cl)c(Cl)c2)C(CN2CCCC2)C1` (stereo not given), the “activation” value is 15.9%. Regarding `CCCn1c(=O)c2[nH]c(C3CCCC3)nc2n(CCCOC(=O)c2ccc(S(=O)(=O)F)cc2)c1=O`, the “activation” value was 3.79%. In the case of `Oc1ccc2c3c1O[C@H]1c4[nH]c5c(c4C[C@@]4(O)[C@@H](C2)N(CC2CC2)CC[C@]314)C[C@@]1(O)[C@H]2Cc3ccc(O)c4c3[C@@]1(CCN2CC1CC1)[C@H]5O4`, the “activation” value was -1.8%.

Take `C[C@@H]1O[C@H](C[N+](C)(C)C)C[C@H]1O`: the “activation” value is 9.79%.

As to `CCCN(CCC)[C@@H]1CCc2ccc(O)cc2C1`, the “activation” value was -0.453%. For `COc1ccc2c(c1O)-c1cccc3c1[C@@H](C2)N(C)CC3`, the “activation” value is 8.25%.

With `CC1=NN=C(c2ccc(N)cc2)c2cc3c(cc2C1)OCO3`, the “activation” value was 2.98%. With `NC(CP(=O)(O)O)C(=O)O` (stereo not given), the “activation” value was -1.99%. Take `COc1ccc2c(c1)C13CCCCC1C(C2)N(C)CC3` (stereo not given): the “activation” value was -9.13%. As for `CNc1ccc2oc(C[C@H]3O[C@@]4(CC[C@H]3C)O[C@H]([C@H](C)C(=O)c3ccc[nH]3)[C@H](C)C[C@H]4C)nc2c1C(=O)O`, the “activation” value was -33.5%. Same read-out and setting: then `CN1CCc2cccc(Cl)c2CC1`, with -0.663%; and `c1ccc(CCCN2CCN(CCOC(c3ccccc3)c3ccccc3)CC2)cc1`, with -13.9%.

In the case of `C[N+]1(C)CCN(c2ccccc2)CC1`, the “activation” value is -0.757%. On the same count and under the same terms, then `NC(=O)c1cc(N2CC2)c([N+](=O)[O-])cc1[N+](=O)[O-]`, with -3.57%; and `O=c1ccc2[nH]cc(C3=CCNCC3)c2[nH]1`, with -4.33%. As for `CCCN(CCC)C1CCc2cccc(O)c2C1` (stereo not given), the “activation” value is 4.53%. Same read-out and setting: as for `C[C@@H](N)Cc1cnc[nH]1`, the figure is -5.99%. Still for that read-out and setting: then `COc1ccc(C(c2ccc(OC)cc2)C(Cl)(Cl)Cl)cc1`, with -10.1% [at 92.2 µM]; and `CC(C)(C)OC(=O)NC1[C@H]2CNC[C@@H]12` (stereo not given in full), with -20.8%. Take `COC[C@H]1OC(=O)c2coc3c2[C@@]1(C)C1=C(C3=O)C2CCC(=O)[C@@]2(C)C[C@H]1OC(C)=O` (stereo not given in full): the “activation” value was -2.76%. Same read-out and setting: as for `c1ccc2c(c1)[I+]c1ccccc1-2`, the figure is -4.95%; as for `CN1CC[C@@]2(C)c3cc(O)ccc3N(C)C12` (stereo not given in full), -26.3%. Consider `CN1C2CCC1CC(OC(c1ccccc1)c1ccccc1N)C2` (stereo not given), for which the “activation” value was -5.47%. Still for that read-out and setting: as for `CCCN(CCC)C1CCc2ccc(O)cc2C1` (stereo not given), the figure is 2.72%; as for `CS(=N)(=O)CC[C@H](N)C(=O)O` (stereo not given in full), 3.76%. Take `NC(=O)COc1c(F)cc(SCCNS(=O)(=O)c2ccccc2)cc1F`: the “activation” value was -1.55%.

With `C[N+](C)(C)CC#CCOC(=O)Nc1cccc(Cl)c1`, the “activation” value is 1.5%. On to `C[C@]12CCC3C(CC[C@H]4C[C@H](O)CC[C@]34C)C1CC[C@@H]2C(=O)CO` (stereo not given in full), for which the “activation” value was 2.07%.
